# Measured values: the supplement of paper PMC8007513
# Counter-ions that a name gives are not always drawn. ± gives the standard error. About 130 (10%) of roughly 1,300 compounds showed an effect of 50% or more. This is one part of a sample in which strong results are shown more often than they occur.
# System: Trichoderma virens ATCC 9645
# Test: growth yield (OD600) with compound + IPBC relative to untreated control; higher = less growth inhibition
# Details: compound concentration: 100 uM, IPBC concentration: 200 ng/ml
# Summary of the method: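 For each 96-well plate, 100 μl aliquots were prepared with Trichoderma virens ATCC 9645 spores suspended at 15,000 spores ml^−1 in potato dextrose broth. The spores had been harvested from potato dextrose agar plates after 7 days. Library compounds were present at 100 μM final, some wells also receiving a biocide at 200 ng ml^−1, and plates were grown at 30 °C with OD600 read on a BioTek EL800 at 40 h and 72 h. Reported growth, relative to the control lacking both agents, is the mean of duplicate screens.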
compound,measurement,setting,value
CCc1cc(C(N)=S)ccn1 [Ethionamide] + CCCCNC(=O)OCC#CI [3-iodo-2-propynyl butylcarbamate (IPBC)],growth yield,40 h,82 ± 2.5%
same,growth yield,72 h,90.61 ± 0.63%
C1CCC(C(CC2CCCCN2)C2CCCCC2)CC1 (stereo not given) [Perhexiline maleate] + CCCCNC(=O)OCC#CI [3-iodo-2-propynyl butylcarbamate (IPBC)],growth yield,40 h,40.981 ± 7.1e-15%
same,growth yield,72 h,85.27 ± 0.32%
O=c1[nH]c2ccccc2n1C1CCN(CCCC(c2ccc(F)cc2)c2ccc(F)cc2)CC1 [Pimozide] + CCCCNC(=O)OCC#CI [3-iodo-2-propynyl butylcarbamate (IPBC)],growth yield,40 h,111 ± 8.3%
same,growth yield,72 h,136 ± 2.7%
CCOC(=O)N1CCC(=C2c3ccc(Cl)cc3CCc3cccnc32)CC1 [Loratadine] + CCCCNC(=O)OCC#CI [3-iodo-2-propynyl butylcarbamate (IPBC)],growth yield,40 h,17.3 ± 4%
same,growth yield,72 h,58.7 ± 2.5%
C=C(C)[C@@H]1[C@H]2OC(=O)[C@@H]1[C@]1(O)C[C@H]3O[C@]34C(=O)O[C@H]2[C@]14C [Picrotoxinin] + CCCCNC(=O)OCC#CI [3-iodo-2-propynyl butylcarbamate (IPBC)],growth yield,40 h,96.3 ± 11%
same,growth yield,72 h,97.1 ± 8.2%
CC(=O)Oc1ccccc1C(=O)O [Acetylsalicylic acid] + CCCCNC(=O)OCC#CI [3-iodo-2-propynyl butylcarbamate (IPBC)],growth yield,40 h,107 ± 4.9%
same,growth yield,72 h,104 ± 5.5%
C[C@H](CS)C(=O)N1CCC[C@H]1C(=O)O [Captopril] + CCCCNC(=O)OCC#CI [3-iodo-2-propynyl butylcarbamate (IPBC)],growth yield,40 h,90.1 ± 1.1%
same,growth yield,72 h,90.1 ± 1.1%
Cc1cc(NS(=O)(=O)c2ccc(N)cc2)no1 [Sulfamethoxazole] + CCCCNC(=O)OCC#CI [3-iodo-2-propynyl butylcarbamate (IPBC)],growth yield,40 h,45.6 ± 1.1%
same,growth yield,72 h,80 ± 1.6%
COc1cccc(OC)c1C(=O)N[C@@H]1C(=O)N2[C@@H]1SC(C)(C)[C@@H]2C(=O)O [Methicillin sodium] + CCCCNC(=O)OCC#CI [3-iodo-2-propynyl butylcarbamate (IPBC)],growth yield,40 h,89.3%
same,growth yield,72 h,90.7 ± 2%
COc1ccc(C(=O)c2ccccc2O)c(O)c1 [Dioxybenzone] + CCCCNC(=O)OCC#CI [3-iodo-2-propynyl butylcarbamate (IPBC)],growth yield,40 h,23.67 ± 0.16%
same,growth yield,72 h,48.35 ± 0.1%
COc1cc(NS(=O)(=O)c2ccc(N)cc2)nc(OC)n1 [Sulfadimethoxine] + CCCCNC(=O)OCC#CI [3-iodo-2-propynyl butylcarbamate (IPBC)],growth yield,40 h,116.3 ± 0.95%
same,growth yield,72 h,114 ± 1.6%
CC1=C(C(=O)O)N2C(=O)[C@@H](NC(=O)[C@H](N)c3ccc(O)cc3)[C@H]2SC1 [Cefadroxil] + CCCCNC(=O)OCC#CI [3-iodo-2-propynyl butylcarbamate (IPBC)],growth yield,40 h,81.5 ± 1.8%
same,growth yield,72 h,88.5 ± 1.5%
C=C1CC[C@@]2(O)[C@H]3Cc4ccc(O)c5c4[C@@]2(CCN3CC2CC2)[C@H]1O5 [Nalmefene hydrochloride] + CCCCNC(=O)OCC#CI [3-iodo-2-propynyl butylcarbamate (IPBC)],growth yield,40 h,104 ± 15%
same,growth yield,72 h,103 ± 8.3%
C[C@]12CC[C@H]3[C@@H](CCC4=CC(=O)CC[C@@H]43)[C@@H]1CC[C@@H]2O [Nandrolone] + CCCCNC(=O)OCC#CI [3-iodo-2-propynyl butylcarbamate (IPBC)],growth yield,40 h,61.2 ± 3.3%
same,growth yield,72 h,83.7 ± 4.8%
Cc1noc(NS(=O)(=O)c2ccc(N)cc2)c1C [Sulfisoxazole] + CCCCNC(=O)OCC#CI [3-iodo-2-propynyl butylcarbamate (IPBC)],growth yield,40 h,77.7 ± 2.7%
same,growth yield,72 h,91.1 ± 1.4%
CC[C@]12CCCN3CCc4c(n(c5ccccc45)[C@@](O)(C(=O)OC)C1)[C@@H]32 [Vincamine] + CCCCNC(=O)OCC#CI [3-iodo-2-propynyl butylcarbamate (IPBC)],growth yield,40 h,86.2 ± 1.4%
same,growth yield,72 h,91 ± 1.7%
CN1C(C(=O)Nc2ccccn2)=C(O)c2sccc2S1(=O)=O [Tenoxicam] + CCCCNC(=O)OCC#CI [3-iodo-2-propynyl butylcarbamate (IPBC)],growth yield,40 h,83.1 ± 2.1%
same,growth yield,72 h,94.08 ± 0.1%
C[C@H](Cc1cc2c(c(C(N)=O)c1)N(CCCO)CC2)NCCOc1ccccc1OCC(F)(F)F [Silodosin] + CCCCNC(=O)OCC#CI [3-iodo-2-propynyl butylcarbamate (IPBC)],growth yield,40 h,87 ± 1.3%
same,growth yield,72 h,92.6 ± 0.94%
COc1ccc(C(=O)CC(=O)c2ccc(C(C)(C)C)cc2)cc1 [Avobenzone] + CCCCNC(=O)OCC#CI [3-iodo-2-propynyl butylcarbamate (IPBC)],growth yield,40 h,67.83 ± 0.16%
same,growth yield,72 h,71.84 ± 0.1%
CN(C)[C@@H]1C(O)=C(C(N)=O)C(=O)[C@@]2(O)C(O)=C3C(=O)c4c(O)ccc(Cl)c4[C@@](C)(O)[C@H]3C[C@@H]12 [Chlortetracycline hydrochloride] + CCCCNC(=O)OCC#CI [3-iodo-2-propynyl butylcarbamate (IPBC)],growth yield,40 h,77.2 ± 0.64%
same,growth yield,72 h,84.3 ± 2.1%
Fc1ccc(C(OCCN2CCN(CCCc3ccccc3)CC2)c2ccc(F)cc2)cc1 + CCCCNC(=O)OCC#CI [3-iodo-2-propynyl butylcarbamate (IPBC)],growth yield,40 h,13.3 ± 4.8%
same,growth yield,72 h,65.3 ± 6.4%
Clc1ccc2c(c1)CCc1cccnc1C2=C1CCNCC1 [Desloratadine] + CCCCNC(=O)OCC#CI [3-iodo-2-propynyl butylcarbamate (IPBC)],growth yield,40 h,56.2 ± 0.64%
same,growth yield,72 h,89.7 ± 1.4%
Clc1ccc(C(OCCN2CCCCC2)c2ccccc2)cc1 (stereo not given) [Cloperastine hydrochloride] + CCCCNC(=O)OCC#CI [3-iodo-2-propynyl butylcarbamate (IPBC)],growth yield,40 h,78.6 ± 0.79%
same,growth yield,72 h,95.1 ± 2%
CN(C)CCc1c[nH]c2ccc(C[C@H]3COC(=O)N3)cc12 [Zolmitriptan] + CCCCNC(=O)OCC#CI [3-iodo-2-propynyl butylcarbamate (IPBC)],growth yield,40 h,93.2 ± 4%
same,growth yield,72 h,96.3 ± 4%
C=CCN1CC[C@]23c4c5ccc(O)c4O[C@H]2C(=O)CC[C@@]3(O)[C@H]1C5 [Naloxone hydrochloride] + CCCCNC(=O)OCC#CI [3-iodo-2-propynyl butylcarbamate (IPBC)],growth yield,40 h,98.2 ± 3.5%
same,growth yield,72 h,101 ± 3.5%
COc1ccc(C(=O)c2ccccc2)c(O)c1 [Oxybenzone] + CCCCNC(=O)OCC#CI [3-iodo-2-propynyl butylcarbamate (IPBC)],growth yield,40 h,45.3 ± 4.9%
same,growth yield,72 h,71.1 ± 6.1%
CC(=O)NS(=O)(=O)c1ccc(N)cc1 [Sulfacetamide sodic hydrate] + CCCCNC(=O)OCC#CI [3-iodo-2-propynyl butylcarbamate (IPBC)],growth yield,40 h,91.5 ± 1.3%
same,growth yield,72 h,93.7 ± 0.94%
CC(N)C12CC3CC(CC(C3)C1)C2 (stereo not given) [Rimantadine Hydrochloride] + CCCCNC(=O)OCC#CI [3-iodo-2-propynyl butylcarbamate (IPBC)],growth yield,40 h,82.76 ± 0.16%
same,growth yield,72 h,89.04 ± 0.1%
CC1CS(=O)(=O)CCN1/N=C/c1ccc([N+](=O)[O-])o1 (stereo not given) [Nifurtimox] + CCCCNC(=O)OCC#CI [3-iodo-2-propynyl butylcarbamate (IPBC)],growth yield,40 h,91.5 ± 12%
same,growth yield,72 h,91.9 ± 6.9%
COc1ccccc1O [Guaiacol] + CCCCNC(=O)OCC#CI [3-iodo-2-propynyl butylcarbamate (IPBC)],growth yield,40 h,94.7 ± 1.6%
same,growth yield,72 h,98 ± 1.5%
O=C(O)c1cc(-c2ccc(F)cc2F)ccc1O [Diflunisal] + CCCCNC(=O)OCC#CI [3-iodo-2-propynyl butylcarbamate (IPBC)],growth yield,40 h,57.8 ± 1.6%
same,growth yield,72 h,80.65 ± 0.32%
Nc1ccc(C(=O)O)c(O)c1 [4-aminosalicylic acid] + CCCCNC(=O)OCC#CI [3-iodo-2-propynyl butylcarbamate (IPBC)],growth yield,40 h,87.36 ± 0.32%
same,growth yield,72 h,94.18 ± 0.42%
Nc1nc(=O)n([C@@H]2CS[C@H](CO)O2)cc1F [(-)-Emtricitabine] + CCCCNC(=O)OCC#CI [3-iodo-2-propynyl butylcarbamate (IPBC)],growth yield,40 h,81.33 ± 0.64%
same,growth yield,72 h,87.5 ± 1.1%
C[N+]1(C)CCOC(O)(c2ccc(-c3ccc(C4(O)C[N+](C)(C)CCO4)cc3)cc2)C1 (stereo not given) [Hemicholinium bromide] + CCCCNC(=O)OCC#CI [3-iodo-2-propynyl butylcarbamate (IPBC)],growth yield,40 h,19.1 ± 0.64%
same,growth yield,72 h,69.4 ± 1.5%
CN1CCC(=C2c3ccccc3CCc3cccnc32)CC1 [Azatadine maleate] + CCCCNC(=O)OCC#CI [3-iodo-2-propynyl butylcarbamate (IPBC)],growth yield,40 h,99.6 ± 2.4%
same,growth yield,72 h,97.43 ± 0.94%
CC(=O)S[C@@H]1CC2=CC(=O)CC[C@]2(C)[C@H]2CC[C@@]3(C)[C@@H](CC[C@@]34CCC(=O)O4)[C@H]12 [Spironolactone] + CCCCNC(=O)OCC#CI [3-iodo-2-propynyl butylcarbamate (IPBC)],growth yield,40 h,85.3 ± 9.1%
same,growth yield,72 h,91.1 ± 7%
CC(=O)[C@@]1(O)CC[C@H]2[C@@H]3C[C@H](C)C4=CC(=O)C=C[C@]4(C)[C@@]3(F)[C@@H](O)C[C@@]21C [Fluorometholone] + CCCCNC(=O)OCC#CI [3-iodo-2-propynyl butylcarbamate (IPBC)],growth yield,40 h,91.3 ± 9.1%
same,growth yield,72 h,88.7 ± 5%
Cc1cc(C)nc(NS(=O)(=O)c2ccc(N)cc2)n1 [Sulfamethazine sodium salt] + CCCCNC(=O)OCC#CI [3-iodo-2-propynyl butylcarbamate (IPBC)],growth yield,40 h,100 ± 14%
same,growth yield,72 h,98.5 ± 9.1%
CC[N+](C)(CC)CCOC(=O)C1c2ccccc2Oc2ccccc21 [Methantheline bromide] + CCCCNC(=O)OCC#CI [3-iodo-2-propynyl butylcarbamate (IPBC)],growth yield,40 h,82 ± 1.9%
same,growth yield,72 h,88.5 ± 2.1%
CCCCC1(COC(=O)CCC(=O)O)C(=O)N(c2ccccc2)N(c2ccccc2)C1=O [Suxibuzone] + CCCCNC(=O)OCC#CI [3-iodo-2-propynyl butylcarbamate (IPBC)],growth yield,40 h,89.4 ± 2.7%
same,growth yield,72 h,92.71 ± 0.84%
